Data from PubChem BioAssay (NCI).
Several values for one entry are separate records, joined by “and”; a condition that tells them apart may be missing. Identical values can stand only once. This is part of a sample that, as a whole, favours compounds with a hit. Of some 83,000 tested, about 20% had one in any assay.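 Growth was measured after 48 h exposure to one concentration of compound in 96-well plates. Values under 10 count as active.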 A number with no mark means an inactive call. Activity calls are given as the source filed them.

tested on: HL-60(TB) leukemia; experiment: NCI-60 one-dose screen, 48 h (100 = growth as untreated, 0 = no growth, -100 = all killed); details: 10 µM unless noted

Row | Compound | growth
1 | COC(=O)c1cc(-c2ccc(OC)cc2)[nH]c1N/N=C/c1c(Cl)cccc1Cl | -44.9% (active)
2 | COc1ccc(C(=O)C(=O)c2ccccc2)cc1 | 94.2%
3 | O=C(O)c1ccc(-c2nn(-c3ccc(C(=O)O)cc3)cc2/C=N/Nc2c(F)c(F)cc(F)c2F)cc1 | 96.5%
4 | O=C1NCC(Nc2ccc(Br)cc2Cl)C(=O)N1 (configuration not stated) | 108%
5 | COc1ccc2c(c1)C(=O)/C(=C/c1ccccn1)CC2 | 75.5%
6 | COc1ccc(/C=N\Nc2ccc([N+](=O)[O-])cn2)cc1OC | 100%
7 | Nc1c(C(=O)Nc2ccccc2Cl)sc2nc3c(cc12)C(O)CCC3 (configuration not stated) | 0.926% (active)
8 | Cc1ccc(S(N)(=O)=O)cc1Cl | 79.8%
9 | COc1ccc(CN2c3ccccc3Sc3ccccc32)cc1F | -7.46% (active)
10 | CC(CN(C)C)CN1c2ccccc2Sc2ccccc21 (configuration not stated) | 91.3% and 105% and 94.5%
11 | CCOC(=O)C1=C(C)n2nc(CC#N)c(C#N)c2NC1c1ccc(Cl)cc1 (configuration not stated) | 105%
12 | O=C(Cn1ccc(=O)[nH]c1=O)c1ccc([N+](=O)[O-])o1 | 87.1%
